Results published in PubChem BioAssay.
Activity calls are given as the source filed them.

Assay: splicing luciferase reporter signal modulators, primary screen, spliceosome inhibition project, cell-based, HEK293, splice +/- reporter (AID 1101);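 also: HEK293 cells carrying a splicing-competent luciferase reporter gene; test concentration not given here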
Conditions: luminescence, 24 h, higher = more signal, called active from +8 up or from −8 down
In the case of `[N-]=[N+]=Nc1ccccc1C[C@@]1(C(=O)NCCN2CCOCC2)N=C(c2ccc(OCCCO)cc2)O[C@@H]1c1ccccc1N=[N+]=[N-]`, the z-score is reported as -0.222 (inactive).
With `CCCCC(CC)C(O)C1C=CC2C(=O)N(C)C(=O)C2N1Nc1ccccc1` (stereo not drawn) the z-score was 1.48 (inactive).
With `O=C1N(CCS(=O)(=O)c2ccccc2)c2ccccc2[C@H]2OC(c3ccc(OCCCO)cc3)=N[C@@]12Cc1ccccc1` the z-score was -1.49 (inactive).
With `COc1ccc(C#Cc2ccc3c(c2)[C@]2(C(=O)N3)[C@H](c3ccc(O)cc3)N3[C@H](c4ccccc4)[C@H](c4ccccc4)OC(=O)[C@H]3[C@@H]2C(=O)Nc2nc3ccccc3s2)cc1` the z-score was -0.793 (inactive).
In the case of `CCOc1cc(C(O)C2C=CC3C(=O)NC(=O)C3N2Nc2ccc(Cl)cc2Cl)ccc1O` (stereo not drawn), the z-score is reported as 1.22 (inactive).
For `Cc1ccc(S[C@]2(C(=O)NCC(F)(F)F)CC(=O)N(Cc3cc(C(F)(F)F)cc(C(F)(F)F)c3)[C@@H]2c2ccc(CO)cc2I)cc1`, the z-score was -0.719 (inactive).
For `C=CCC(OC(C)=O)[C@@H]1[C@@H](N(Cc2cc3ccccc3o2)C(=O)Cc2ccc(F)cc2)c2cc(OCCCO)ccc2N1C(=O)Cc1ccc2ccccc2c1` (stereo partly drawn), the z-score was -0.123 (inactive).
In the case of `CO[C@H]1O[C@H](CO)[C@@H](OC(=O)Nc2ccccc2)[C@H](OC(=O)c2cc3ccccc3[nH]2)[C@H]1OC(=O)c1cc2ccccc2[nH]1`, the z-score is reported as -0.447 (inactive).
